We go through 39 molecules from the supplement of paper PMC12669032.

The structures appear in SMILES notation. Values without a mark were called inactive.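 The calls were made as follows: active = AUC reduced over 20% with Padj below 0.05 in at least 2 of 3 replicates; inactive = otherwise.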

This test has as its system Fusobacterium nucleatum subsp. animalis. Nature of the test: growth AUC relative to DMSO control (median of replicates) (fraction); higher = more growth (less inhibition), active = hit call of the paper. Particulars: 20 µM; 24 h. In a few lines: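 Each value is the median of three biological replicates, grown on separate days, of a gut bacterial monoculture incubated anaerobically at 37 °C in mGAM with 20 µM compound (1% DMSO). Cultures started at OD600 0.05 and were read at OD600 hourly for 24 h, with the minimum OD set to 0. Area under the growth curve was normalised to the plate median of solvent-only wells, or to row and column medians on the industrial chemical plate.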
For `O=C(O)C1(O)c2ccccc2-c2ccc(Cl)cc21` (centres undefined), the “growth AUC” value was 0.982.

With `O=C(O)C(F)(F)C(F)(F)C(F)(F)C(F)(F)C(F)(F)C(F)(F)C(F)(F)F`, the “growth AUC” value was 1.

As to `COP(=O)(OC)OC=C(Cl)Cl`, the “growth AUC” value was 1.09.

With `CCCN(CC)CC1COC2(CCC(C(C)(C)C)CC2)O1` (centres undefined), the “growth AUC” value is 0.899.

Consider `CCOP(=O)(SC(C)CC)N1CCSC1=O` (centres undefined), for which the “growth AUC” value is 1.01.

As for `O=NN(CCO)CCO`, the “growth AUC” value was 1.01.

As to `CSc1nc(N=[N+]=[N-])nc(NC(C)C)n1`, the “growth AUC” value is 0.812.

For the molecule `COP(=O)(OC)Oc1ccc(S(C)=O)c(C)c1` (centres undefined), the “growth AUC” value is 0.911.

Turning to `O=C(Nc1ccccc1)N(Cc1ccc(Cl)cc1)C1CCCC1`, the “growth AUC” value is 0.985.

As for `CC(C)OC(=O)C(C(=O)OC(C)C)=C1SCCS1`, the “growth AUC” value is 1.02.

Consider `CCC(C)[C@H]1O[C@]2(C=C[C@@H]1C)C[C@@H]1C[C@@H](C/C=C(\C)[C@@H](O[C@H]3C[C@H](OC)[C@@H](O[C@H]4C[C@H](OC)[C@@H](O)[C@H](C)O4)[C@H](C)O3)[C@@H](C)/C=C/C=C3\CO[C@@H]4[C@H](O)C(C)=C[C@@H](C(=O)O1)[C@]34O)O2.CO[C@H]1C[C@H](O[C@H]2[C@H](C)O[C@@H](O[C@@H]3/C(C)=C/C[C@@H]4C[C@@H](C[C@]5(C=C[C@H](C)[C@@H](C(C)C)O5)O4)OC(=O)[C@@H]4C=C(C)[C@@H](O)[C@H]5OC/C(=C\C=C\[C@@H]3C)[C@]54O)C[C@@H]2OC)O[C@@H](C)[C@@H]1O` (some centres undefined), for which the “growth AUC” value is 1.15.

On to `CCCN(CCC)c1c([N+](=O)[O-])cc(C(C)C)cc1[N+](=O)[O-]`, for which the “growth AUC” value is 1.

Regarding `Nc1ccncc1`, the “growth AUC” value was 0.969.

Consider `CCCSP(=O)(OCC)SCCC`, for which the “growth AUC” value was 0.995.

`BrCCBr`: the “growth AUC” value was 1.01.

Take `CCCC(Cn1cncn1)c1ccc(Cl)cc1Cl` (centres undefined): the “growth AUC” value was 1.05.

In the case of `Nc1nc(N)nc(NC2CC2)n1`, the “growth AUC” value is 1.04.

With `C#CC(C)(C)NC(=O)c1cc(Cl)cc(Cl)c1`, the “growth AUC” value was 0.95.

With `Oc1ccc(Cl)cc1`, the “growth AUC” value was 0.941.

On to `CNC(=O)Oc1cccc2c1OC(C)(C)O2`, for which the “growth AUC” value was 1.01.

`CCNc1nc(Cl)nc(NC(C)(C)C#N)n1`: the “growth AUC” value is 0.949.

On to `ClC1=C(Cl)C(Cl)(C2(Cl)C(Cl)=C(Cl)C(Cl)=C2Cl)C(Cl)=C1Cl`, for which the “growth AUC” value was 1.13.

Regarding `COP(=O)(OC)Oc1ccc(S(C)(=O)=O)c(C)c1`, the “growth AUC” value was 0.998.

Turning to `CC(C)(C)C(O)C(Oc1ccc(-c2ccccc2)cc1)n1cncn1` (mixture of isomers), the “growth AUC” value was 1.07.

As to `CC(C)(C)N(NC(=O)c1ccc(Cl)cc1)C(=O)c1ccccc1`, the “growth AUC” value was 0.913.

For `Cc1ccccc1[N+](=O)[O-]`, the “growth AUC” value is 1.03.

`CCN(CC)C(=O)C(C)Oc1cccc2ccccc12` (centres undefined): the “growth AUC” value is 1.02.

As to `CCN(CC)C(=O)SCc1ccc(Cl)cc1`, the “growth AUC” value was 0.957.

Consider `CNC(=O)ON=C(CS(C)=O)C(C)(C)C` (centres undefined), for which the “growth AUC” value is 1.01.

`COP1(=S)OCc2ccccc2O1` (centres undefined): the “growth AUC” value was 1.12.

As for `O=C(O)C(Cl)Cl`, the “growth AUC” value is 1.04.

As for `N#CN=C1SCCN1Cc1ccc(Cl)nc1`, the “growth AUC” value was 1.11.

As for `CC(C)NC(=O)N1CC(=O)N(c2cc(Cl)cc(Cl)c2)C1=O`, the “growth AUC” value was 0.948.

Take `O=[N+]([O-])c1ccccc1`: the “growth AUC” value was 1.07.

Regarding `[Cl][Sn]([c]1ccccc1)([c]1ccccc1)[c]1ccccc1`, the “growth AUC” value was 0.897.

`Nc1ncn[nH]1`: the “growth AUC” value was 1.1.

As to `CC(C)OC(=O)C(O)(c1ccc(Br)cc1)c1ccc(Br)cc1`, the “growth AUC” value was 1.01.

As to `CNC1=C(c2cccc(C(F)(F)F)c2)C(=O)C(c2ccccc2)O1` (centres undefined), the “growth AUC” value is 0.969.

On to `O=c1oc2ccccc2c(O)c1C1CC(c2ccc(-c3ccc(Br)cc3)cc2)Cc2ccccc21` (centres undefined), for which the “growth AUC” value was 0.96.
